Screens (PubChem BioAssay)
Sampled rows, rich in hits. Any-hit rate of the full collection: about 2.4%.
Pol iota inh: blocks human DNA polymerase iota activity; Pol iota fluorescent replication assay, 10 min; Potency, µM (titrated, usually from 115 µM), without a hit: at the top dose activity, negative = inhibition, actives largely listed as inhibitors; 1% of 390,000 active
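Fluorescent replication assay read twice, at 0 min and 10 min after adding 50 nM (final) substrate. Enzyme (10 nM) and compounds were first incubated 15 min at room temperature; enzyme-free buffer wells were negative controls.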
Pol eta inh-1: DNA polymerase eta (human) inhibition; 1.2% of 390,000 active; AID 588591; Potency, µM (top dose mostly 114 µM), inactives show at the top dose activity change, negative = inhibition, usual class: inhibitors; Q9Y253; recombinant Pol eta, fluorescent DNA replication assay; further: on the % scale 0 is the no-effect control and ±100 the full control effect
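Fluorescent replication assay: 50 nM final substrate added after a 15 min room-temperature compound preincubation with 10 nM enzyme. Signal taken at 0 min and again at 10 min.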
TDP1 inh: TDP1 (human) enzyme inhibition; recombinant TDP1, AlphaScreen DNA substrate cleavage; Potency, µM (series often up to 130 µM), without a hit: at the top dose activity change, negative = inhibition, most hits filed as inhibitors; AID 485290; 0.28% of 350,000 active; further: on the % scale 0 is the no-effect control and ±100 the full control effect; nearly all actives have a fitted effect of over 40% in size
Target sequence (Q9NUW8 whole entry, looked up): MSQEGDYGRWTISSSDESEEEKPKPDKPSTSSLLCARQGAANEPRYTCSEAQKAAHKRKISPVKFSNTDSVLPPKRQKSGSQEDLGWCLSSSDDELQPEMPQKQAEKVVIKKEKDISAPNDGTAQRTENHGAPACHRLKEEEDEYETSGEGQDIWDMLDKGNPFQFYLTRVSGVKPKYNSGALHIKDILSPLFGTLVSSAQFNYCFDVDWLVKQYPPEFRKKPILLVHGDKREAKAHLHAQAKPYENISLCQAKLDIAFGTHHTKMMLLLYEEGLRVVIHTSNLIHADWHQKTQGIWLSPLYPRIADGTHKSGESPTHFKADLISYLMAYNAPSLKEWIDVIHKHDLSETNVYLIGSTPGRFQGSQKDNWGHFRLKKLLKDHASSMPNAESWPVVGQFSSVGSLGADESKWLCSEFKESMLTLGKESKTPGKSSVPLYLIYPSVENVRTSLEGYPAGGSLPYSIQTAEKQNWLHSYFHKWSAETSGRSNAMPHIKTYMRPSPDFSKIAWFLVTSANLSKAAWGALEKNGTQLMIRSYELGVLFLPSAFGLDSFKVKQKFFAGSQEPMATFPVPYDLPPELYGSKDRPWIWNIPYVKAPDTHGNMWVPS
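Steps: enzyme plus compound, 15 min RT; add biotin/phosphotyrosine-FITC oligonucleotide (15 nM final), react 5 min; add donor/acceptor beads (10 ug/ml final), 10 min; read AlphaScreen. Tdp1 at 1 nM final.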
Pol kappa inh-1: DNA polymerase kappa (human) inhibition; AID 588579; Potency, µM (doses to about 107 µM), inactives show at the highest dose activity, negative = inhibition, hits mostly inhibitors; purified Pol kappa, fluorescent DNA synthesis assay, 10 min; 0.53% of 400,000 active; further: on the % scale 0 is the no-effect control and ±100 the full control effect
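50 nM final substrate added after 15 min RT preincubation of 10 nM Pol kappa with compound; fluorescence read at 0 and 10 min.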
POLB inh: inhibitors of human DNA polymerase beta; P06746; 1.3% of 340,000 active; Pol beta primer extension/strand displacement, fluorescence kinetic; Potency, µM (highest dose often 114 µM), for the others: at the highest dose activity change, negative = inhibition, actives largely listed as inhibitors; further: on the % scale 0 is the no-effect control and ±100 the full control effect
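Values derive from four-parameter Hill fits of normalized kinetic data: reads at 0 and 10 min following addition of 50 nM substrate to 10 nM Pol beta preincubated 15 min with compound.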
FEN1 inh: human FEN1 inhibition. P39748. AID 588795. 0.35% of 390,000 active. Potency, µM (titrated, usually from 114 µM), without a hit: top-dose activity change, negative = inhibition, actives largely listed as inhibitors. Recombinant FEN1 flap cleavage, fluorescence, 15 min; further: on the % scale 0 is the no-effect control and ±100 the full control effect; nearly all actives have a fitted effect of over 65% in size
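Reaction started by adding substrate (50 nM final) to 10 nM enzyme after 15 min room-temperature compound preincubation. Reads at 0 and 15 min, with data normalized and fitted to a four-parameter Hill equation.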
TbPGK inh: blocks T. brucei phosphoglycerate kinase; shares compounds with Pol kappa inh-1; TbPGK coupled GAPDH assay, Kinase-Glo luminescence; Potency, µM (doses to about 57.5 µM), without a hit: at the highest dose activity change, negative = inhibition, actives largely listed as inhibitors; 79% of 500 active; AID 686980; further: on the % scale 0 is the no-effect control and ±100 the full control effect; nearly all actives have a fitted effect of over 65% in size
POLI cherry-pick: Inhibitors of human DNA polymerase iota, confirmation | Potency, µM, usual class: inhibitors | shares compounds with Pol kappa inh-1 | AID 720496 | 77% of 1,500 active | Pol iota primer extension, TAMRA/BHQ fluorescence
Pol kappa inh-2: confirmation of human DNA polymerase kappa inhibitors. shares compounds with Pol eta inh-1. purified Pol-kappa, fluorescent strand-displacement substrate. Potency, µM, actives largely listed as inhibitors. 76% of 920 active. AID 720501
Pol eta inh-2: confirmation of human DNA polymerase eta inhibitors; shares compounds with Pol eta inh-1; Pol eta primer extension, TAMRA/BHQ fluorescence, 10 min; Potency, µM, actives largely listed as inhibitors; 64% of 2,600 active
* = called active by the depositor; ? = inconclusive; / = no result shown; [ ] = remark or other dose. The call rests on the fitted dose curve; in most records, active means well fitted curve in the direction sought with a large enough effect; inconclusive means small, poorly fitted or top-dose-only effect, or another doubt; inactive means no such curve, though single readings can be large; an effect the other way counts as inactive or inconclusive. Potency means the concentration at half of the fitted maximal effect.

SMILES | Pol iota inh | Pol eta inh-1 | TDP1 inh | Pol kappa inh-1 | POLB inh | FEN1 inh | POLI cherry-pick | Pol eta inh-2 | others
Cc1ccc(SC[C@H](C)CN2CC[C@H](O)CCC2=O)cc1 | -7.5% | / | / | -5.3% | / | 23.4% | / | /
COc1ccc(C(=O)/C=C/c2ccc(OCc3ccccc3)cc2)cc1CSCC(=O)O | 44.7µM* | 44.7µM* | 3.8% | -19.5% | 5.4% | -17.4% | ? | ?
CCOc1ccc2[nH]c(C(=O)N/N=C/c3ccc(OC)cc3)cc2c1 | -7.8% | -9.4% | / | -1.2% | 15.3% | -11.6% | / | /
O=C1C2CC=C(Cl)CC2C(=O)N1CCCCCCN1C(=O)C2CC=C(Cl)CC2C1=O (stereo not given) | 17.8µM* | 20µM* | / | 79.4µM* | 20µM* | -21.6% | 59.7* | 30.1*
CN(C)CC1CCn2c(c(C3=C(c4cn(C)c5ccccc45)C(=O)NC3=O)c3ccccc32)C1 (stereo not given) | / | / | 12.8% | ? | / | / | / | /
Cc1cc(OCc2ccc(C(=O)n3cccn3)o2)ccc1Cl | 4.1% | -6.3% | 6.2% | -7.3% | -1.5% | 11.1% | / | /
Cc1ccccc1NC(=O)c1nc(SCc2ccccc2F)ncc1Cl | 8.8% | / | / | -4.9% | / | -5.8% | / | /
COc1cc(NC(=O)C2CCCN(S(=O)(=O)c3ccc4c(c3)CCCN4C(C)=O)C2)cc(OC)c1 (stereo not given) | -1.7% | -10.4% | 1.6% | -15.1% | 3.2% | 6.3% | / | /
O=C1CC(c2ccco2)CC(O)=C1C=Nc1cc(Cl)ccc1O (stereo not given) | ? | 35.5µM* | ? | ? | 20µM* | -19.1% | 42.3* | 30.1*
O=C(N=Nc1c(O)[nH]c2ccc([N+](=O)[O-])cc12)c1ccccc1Cl | 37.8% | 39.8µM* | -5.7% | 5.7% | -29.8% | ? | 67* | ?
COc1ccc(-c2c(C(F)(F)F)[nH]n3c(=O)cc(-c4ccccc4)nc23)cc1 | -11.7% | 89.1µM* | / | -3.8% | 12.0% | -31.4% | / | ?
O=C(N/N=C/c1cc(Br)c(O)c(Br)c1O)c1ccc2c(c1)OCCO2 | ? | ? | 4.4% | -39.4% | 39.8µM* | 4.6% | / | ? | Pol kappa inh-2=33.6*
Cc1ccc(C)c(S(=O)(=O)Nc2ccc3oc(C)c(C(=O)O)c3c2)c1 | 14.1µM* | 10µM* | / | 79.4µM* | 8.91µM* | ? | 33.6* | 26.9*
Cc1cnc2c(C)ccc(C)c2c1/C=C/c1ccc(N(C)C)cc1 | -11.4% | / | / | -0.6% | / | 0.3% | / | /
Cc1cc(C)c2c(c1)NC(C(=O)O)C1CC=CC21 (stereo not given) | 12.6µM* | 11.2µM* | -9.5% | 25.1µM* | ? | 44.7µM* | 26.7* | 23.9* | Pol kappa inh-2=6.7*
COC(=O)/C=C1\SC(=NC(=O)c2cccc([N+](=O)[O-])c2)NC1=O | ? | ? | -14.3% | -10.6% | 21.0% | 6.3% | / | /
Cc1cc(S(=O)(=O)Nc2nc(CN3CCOCC3)nc3sc4c(c23)CCCC4)ccc1F | 6.1% | -9.1% | 2.2% | -11.2% | 0.6% | 7.7% | / | /
CCOC(=O)c1cccc(NC(=O)c2cc3cc4cc(OC)ccc4nc3s2)c1 | 256.8% | ? | -2.5% | -21.2% | ? | ? | ? | ? | Pol kappa inh-2=18.9*
CC1=CC(=O)C=C/C1=C(/c1ccc(O)cc1C)c1ccccc1S(=O)(=O)O | -10.0% | 0.6% | 10.5% | 0.0% | / | 14.3% | / | /
Cc1ccnc2nc(C(=O)Nc3nc(-c4ccccn4)cs3)nn12 | 50.1µM* | 79.4µM* | / | ? | 11.2µM* | ? | 67* | 84.9*
O=C1C2C(C(=O)N1/N=C/c1cc([N+](=O)[O-])c(O)cc1O)C1C=CC2C12CC2 (stereo not given) | 20µM* | 10µM* | ? | 50.1µM* | 11.2µM* | -32.0% | 42.3* | 30.1*
Cc1ccccc1CN1[C@H]2CCCC[C@@H]2OCCS1(=O)=O | 32.2% | / | / | -21.9% | / | -12.1% | / | /
CSc1ccc(/C=C2\C=Cc3ccc([N+](=O)[O-])cc32)cc1 | 29.3% | / | / | -21.8% | / | -13.2% | / | /
COc1ccc(C(=O)NNC(=O)Cc2coc3cc(OC)ccc23)cc1 | ? | 20µM* | / | ? | / | 0.3% | / | ?
O=C(O)c1cccc(-c2ccc(/C=C3/SC(=Nc4ccccc4)N(Cc4cccnc4)C3=O)o2)c1 | ? | 7.08µM* | / | ? | ? | ? | 37.7* | 42.6* | TbPGK inh=6.51µM*;Pol kappa inh-2=21.2*
O=[n+]1c2c(n([O-])c3cc(F)c(N4CCCC4)cc31)CCC2 | ? | ? | / | ? | / | -18.8% | / | ?
O=C1CC(c2ccco2)CC(O)=C1C=Nc1cc(Cl)ccc1Cl (stereo not given) | 22.4µM* | ? | -11.3% | ? | 39.8µM* | -12.5% | 67* | 60.1* | Pol kappa inh-2=75.2*
O=C(O)C1CCCCC1C(=O)Nc1cccc(Br)c1 (stereo not given) | 44.7µM* | 12.6µM* | 2.82µM* | ? | / | -5.8% | 75.2* | 37.9* | Pol kappa inh-2=18.9*
CCNc1nc(NCC)n2c(SCC(=O)Nc3ccc(NC(C)=O)cc3)nnc2n1 | ? | 39.8µM* | -15.3%[0.505 µM] | ? | / | 1.2% | / | ?
CC1=NN(c2nc(-c3ccc(C#N)cc3)cs2)C(=O)C1 | 33.5% | -17.7% | 7.6% | -6.1% | 12.8% | -16.1% | / | /
